# About 410 targets per protein were measured; listed, in parts, are those with the strongest signals and a random draw of the rest.
# Columns and labels:
# Assay in all cases: glycan array binding signal (z-score within array); higher = stronger binding
# Conditions in all cases: glycan notation: IUPAC condensed, linker removed
# [1] = target: Fuc(a1-2)Gal(b1-3)[Fuc(a1-4)]GlcNAc(b1-2)Man(a1-3)[Fuc(a1-2)Gal(b1-3)[Fuc(a1-4)]GlcNAc(b1-2)Man(a1-6)]Man(b1-4)GlcNAc(b1-4)[Fuc(a1-6)]GlcNAc(b1-4)[Fuc(a1-6)]GlcNAc
# In short: (§1)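 The Consortium for Functional Glycomics database supplied 3228 glycan arrays, of which those lacking an available protein sequence were dropped. The binding signal, a within-array Z-score, was averaged across arrays of the same protein sequence and across linkers. Negative scores can be read as non-binding.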
# [2] = target: Fuc(a1-2)Gal(b1-4)GlcNAc(b1-2)Man
# In short: as §1
# [3] = target: Fuc(a1-2)Gal(b1-4)GlcNAc(b1-2)[Fuc(a1-2)Gal(b1-4)GlcNAc(b1-4)]Man(a1-3)[Fuc(a1-2)Gal(b1-4)GlcNAc(b1-2)Man(a1-6)]Man(b1-4)GlcNAc(b1-4)GlcNAc
# In short: as §1
# [4] = target: Fuc(a1-2)Gal(b1-4)[Fuc(a1-3)]GlcNAc
# In short: as §1
# [5] = target: Fuc(a1-2)Gal(b1-4)[Fuc(a1-3)]GlcNAc(b1-3)Gal(b1-4)[Fuc(a1-3)]GlcNAc(b1-3)Gal(b1-4)[Fuc(a1-3)]GlcNAc
# In short: as §1
# [6] = target: Fuc(a1-2)[Gal(a1-3)]Gal(b1-4)GlcNAc(b1-2)Man
# In short: as §1
# [7] = target: Fuc(a1-2)[GalNAc(a1-3)]Gal(b1-4)GlcNAc(b1-6)GalNAc
# In short: as §1
# [8] = target: Fuc(a1-3)[Gal(b1-4)]Glc6S
# In short: as §1
# [9] = target: Fuc(a1-3)[Gal(b1-4)]GlcNAc(b1-6)[Gal(b1-3)GlcNAc(b1-3)]Gal(b1-4)Glc
# In short: as §1
# [10] = target: Gal(a1-3)Gal(b1-3)GlcNAc
# In short: as §1
# [11] = target: Gal(a1-3)GalNAc
# In short: as §1
# [12] = target: Gal(b1-3)GlcNAc(a1-3)Gal(b1-4)GlcNAc
# In short: as §1
# [13] = target: Gal(b1-3)GlcNAc(b1-3)Gal(b1-4)GlcNAc(b1-2)[Gal(b1-3)GlcNAc(b1-3)Gal(b1-4)GlcNAc(b1-6)]Man(a1-6)[Gal(b1-3)GlcNAc(b1-3)Gal(b1-4)GlcNAc(b1-2)Man(a1-3)]Man(b1-4)GlcNAc(b1-4)[Fuc(a1-6)]GlcNAc
# In short: as §1
# [14] = target: Gal(b1-4)Glc
# In short: as §1
# [15] = target: Gal(b1-4)GlcNAc(a1-6)Gal(b1-4)GlcNAc
# In short: as §1
# [16] = target: Gal(b1-4)GlcNAc(b1-2)Man
# In short: as §1
# [17] = target: Gal(b1-4)GlcNAc(b1-2)[Gal(b1-4)GlcNAc(b1-4)]Man(a1-3)[Gal(b1-4)GlcNAc(b1-2)[Gal(b1-4)GlcNAc(b1-6)]Man(a1-6)]Man(b1-4)GlcNAc(b1-4)GlcNAc
# In short: as §1
# [18] = target: Gal(b1-4)GlcNAc(b1-3)Gal(b1-4)GlcNAc(b1-2)Man(a1-3)[Gal(b1-4)GlcNAc(b1-3)Gal(b1-4)GlcNAc(b1-2)Man(a1-6)]Man(b1-4)GlcNAc(b1-4)GlcNAc
# In short: as §1
# [19] = target: Gal(b1-4)GlcNAc(b1-3)Gal(b1-4)GlcNAc(b1-2)Man(a1-3)[Gal(b1-4)GlcNAc(b1-3)Gal(b1-4)GlcNAc(b1-2)Man(a1-6)]Man(b1-4)GlcNAc(b1-4)[Fuc(a1-6)]GlcNAc
# In short: as §1
# [20] = target: Gal(b1-4)GlcNAc(b1-3)Gal(b1-4)GlcNAc(b1-3)Gal(b1-4)GlcNAc(b1-3)Gal(b1-4)GlcNAc(b1-2)Man(a1-3)[Gal(b1-4)GlcNAc(b1-3)Gal(b1-4)GlcNAc(b1-3)Gal(b1-4)GlcNAc(b1-3)Gal(b1-4)GlcNAc(b1-2)Man(a1-6)]Man(b1-4)GlcNAc(b1-4)[Fuc(a1-6)]GlcNAc
# In short: as §1
# [21] = target: Gal(b1-4)GlcNAc(b1-3)Gal(b1-4)GlcNAc(b1-3)Gal(b1-4)GlcNAc(b1-3)Gal(b1-4)GlcNAc(b1-3)Gal(b1-4)GlcNAc(b1-2)Man(a1-3)[Gal(b1-4)GlcNAc(b1-3)Gal(b1-4)GlcNAc(b1-3)Gal(b1-4)GlcNAc(b1-3)Gal(b1-4)GlcNAc(b1-3)Gal(b1-4)GlcNAc(b1-2)Man(a1-6)]Man(b1-4)GlcNAc(b1-4)GlcNAc
# In short: as §1
# [22] = target: Gal(b1-4)GlcNAc(b1-3)Gal(b1-4)GlcNAc(b1-3)Gal(b1-4)GlcNAc(b1-3)Gal(b1-4)GlcNAc(b1-3)Gal(b1-4)GlcNAc(b1-2)[Gal(b1-4)GlcNAc(b1-3)Gal(b1-4)GlcNAc(b1-3)Gal(b1-4)GlcNAc(b1-3)Gal(b1-4)GlcNAc(b1-3)Gal(b1-4)GlcNAc(b1-6)]Man(a1-6)[Gal(b1-4)GlcNAc(b1-3)Gal(b1-4)GlcNAc(b1-3)Gal(b1-4)GlcNAc(b1-3)Gal(b1-4)GlcNAc(b1-3)Gal(b1-4)GlcNAc(b1-2)Man(a1-3)]Man(b1-4)GlcNAc(b1-4)[Fuc(a1-6)]GlcNAc
# In short: as §1
# [23] = target: Gal(b1-4)GlcNAc(b1-3)Gal(b1-4)GlcNAc(b1-3)Gal(b1-4)GlcNAc(b1-3)Gal(b1-4)GlcNAc(b1-3)Gal(b1-4)GlcNAc(b1-3)Gal(b1-4)GlcNAc(b1-2)Man(a1-3)[Gal(b1-4)GlcNAc(b1-3)Gal(b1-4)GlcNAc(b1-3)Gal(b1-4)GlcNAc(b1-3)Gal(b1-4)GlcNAc(b1-3)Gal(b1-4)GlcNAc(b1-3)Gal(b1-4)GlcNAc(b1-2)Man(a1-6)]Man(b1-4)GlcNAc(b1-4)GlcNAc
# In short: as §1
# [24] = target: Gal3S(b1-4)Glc
# In short: as §1
# [25] = target: GalNAc3S(b1-4)GlcNAc
# In short: as §1
# [26] = target: GalNAc3S(b1-4)[Fuc(a1-3)]GlcNAc
# In short: as §1
# [27] = target: GalNAc4S6S(b1-4)GlcNAc
# In short: as §1
binder,measurement,setting,value
GS13599A-bth-520-23-520 (Bacteroides thetaiotaomicron) (protein) SEDTMDRINKDHDHTTSVASRFILADVITSTAFSNASGDINTYASSYIEYEVGVDNQLYYAEVRENEPSSSSTFNNSWNGIYSSLKNARIIIDQCGEGGRDHGNDVTRGMAEVMAAYNCALIADFFGDAPCSQAALVDEKGSPVYMTPKMDTQQEIYTQIISYLDDAIANLQKEDLADVTEQDFLYAGDADKWLKFAYGLKARYTMRLINRSSNKSADYEKVLDYVSKSFTSADDQAAFDIYDSNNINPFYGFYNSRAGFGASTSLGTKLLAYNDPRANRAFFTPIVDKKRSQVAANDPSLVPAPNGSPDQSTSKYGISAFVYAKTAPTLLMSYHELMFLKAEALCRLNRDAEDALKEAVVAGLLNAENSISIAIKELGSGLNTNSSEVITETSAGKYFDDVVKAKYAANPLQETMIQKYLAMWGASGEATETYNDFRRMKGLNENFITLTNPNNSSKFPLRYPYGNSDTAANPEVKAAYGNGDYVYSEPVWWAGGSR,glycan array binding signal (z-score),[1],0.741
same,glycan array binding signal (z-score),[2],-0.841
same,glycan array binding signal (z-score),[3],2.4
same,glycan array binding signal (z-score),[4],0.206
same,glycan array binding signal (z-score),[5],-0.474
same,glycan array binding signal (z-score),[6],-0.234
same,glycan array binding signal (z-score),[7],-1.38
same,glycan array binding signal (z-score),[8],0.474
same,glycan array binding signal (z-score),[9],-0.479
same,glycan array binding signal (z-score),[10],-0.349
same,glycan array binding signal (z-score),[11],-1.08
same,glycan array binding signal (z-score),[12],0.206
same,glycan array binding signal (z-score),[13],2.93
same,glycan array binding signal (z-score),[14],-0.435
same,glycan array binding signal (z-score),[15],-1.2
same,glycan array binding signal (z-score),[16],2.44
same,glycan array binding signal (z-score),[17],-0.453
same,glycan array binding signal (z-score),[18],3.32
same,glycan array binding signal (z-score),[19],1.38
same,glycan array binding signal (z-score),[20],2.46
same,glycan array binding signal (z-score),[21],3.9
same,glycan array binding signal (z-score),[22],7.02
same,glycan array binding signal (z-score),[23],0.294
same,glycan array binding signal (z-score),[24],3.17
same,glycan array binding signal (z-score),[25],0.897
same,glycan array binding signal (z-score),[26],2.41
same,glycan array binding signal (z-score),[27],-1.28

# — the supplement of paper PMC8728848
